From PubChem BioAssay
TEAD-YAP inh: TEAD-YAP interaction inhibition | HEK-TIYL cells, TEAD-Gal4/YAP UAS-luciferase luminescence | inhibition, % at 9.12 µM | actives 1.4% (n = 640,000) | AID 1259422; in the data active = inhibition above about 32%;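 note: 0% = median of test compound wells and 100% = reference inhibitor wells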
GPR151 activ: activates the human receptor GPR151. PathHunter beta-arrestin GPR151 cells, luminescence. activation, % at 11.2 µM. actives 1% (n = 650,000). AID 1508602; in the data active = activation above about 4.9%;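 note: 0% = median of compound wells and 100% = cells with positive control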
Target sequence (Q8TDV0 whole entry, looked up): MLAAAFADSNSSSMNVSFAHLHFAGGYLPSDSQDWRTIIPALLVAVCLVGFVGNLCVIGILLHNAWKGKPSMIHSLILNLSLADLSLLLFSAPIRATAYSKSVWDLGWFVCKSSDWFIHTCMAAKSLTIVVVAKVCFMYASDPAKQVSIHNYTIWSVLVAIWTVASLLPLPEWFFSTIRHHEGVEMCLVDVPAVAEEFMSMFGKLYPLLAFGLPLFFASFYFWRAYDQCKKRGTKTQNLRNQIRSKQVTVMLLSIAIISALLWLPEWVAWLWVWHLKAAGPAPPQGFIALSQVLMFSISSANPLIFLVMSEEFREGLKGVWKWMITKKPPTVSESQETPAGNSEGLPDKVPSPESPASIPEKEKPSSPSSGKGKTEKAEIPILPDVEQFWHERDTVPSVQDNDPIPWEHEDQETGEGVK
MITF primary: blocks human microphthalmia-associated transcription factor | O75030 | inhibition, % at 2.6 µM | actives 0.91% (n = 650,000) | AID 1259374 | AlphaScreen MITF homodimerization, bead proximity signal; in the data active = inhibition above about 50%;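 note: 0% = vehicle wells with protein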
FBW7 activator: human FBW7 E3 ligase activation, primary screen; Q969H0; AlphaScreen FBW7–phospho-cyclin E peptide binding, activator screen; normalized activity (activation), % at 26.1 µM; actives 0.13% (n = 650,000); AID 1259310; in the data active = normalized activity above about 1.9%;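 note: purified mutant Fbw7 with reduced substrate affinity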
GPR151 conf act: confirmation of human GPR151 activators | GPR151 PathHunter beta-arrestin cells, luminescence, 90 min; % of EA-reagent control over plate median | shares compounds with GPR151 activ | 6,700 tested, under 10 active | activation, % at 11.2 µM | AID 1508609;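 active = mean percent activation across replicates above the confirmation screen cutoff of 4.91%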
GPR119 ag: activates human GPR119 in a GPR151 counter-screen | activation, % at 11.2 µM | AID 1508611 | actives 0.3% (n = 6,700) | shares compounds with GPR151 activ | GPR119 PathHunter beta-arrestin cells, luminescence, 90 min; 0 = compound-well median, 100 = enzyme-acceptor control;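 active = mean percent activation in the counterscreen above 29.09%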;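 note: counterscreen on off-target GPR119 to flag nonselective hits from the GPR151 activator screen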
An asterisk follows results filed as active. Sampled rows, rich in hits. Any-hit rate of the full collection: about 3.5%.

Screening COc1cccc2cc(C(=O)C3=C(O)C(=O)N(Cc4ccco4)C3c3cccnc3)oc12 (stereo not given) returned TEAD-YAP inh 10.7, GPR151 activ 5.4*, MITF primary -2.3, FBW7 activator -0.3, GPR151 conf act -0.4 and GPR119 ag 8.5.
`O=C(CNC(=S)N(Cc1cccs1)C1CCCCC1)NC1CCCC1` gave TEAD-YAP inh 7.3, GPR151 activ 6.2*, MITF primary 1.8, FBW7 activator -0.1, GPR151 conf act -0.6 and GPR119 ag 3.6.
For CC1CCCC(NCC(O)COCc2ccccc2Cl)C1C (stereo not given) the results were TEAD-YAP inh -5.2, GPR151 activ -1.2, MITF primary 38.4 and FBW7 activator 0.0.
CCOC(=O)Nc1nnc(Cc2ccc(Cl)c(Cl)c2)s1 was read as TEAD-YAP inh -0.3, GPR151 activ 5.8*, MITF primary 14.7, FBW7 activator 0.0, GPR151 conf act 0.8 and GPR119 ag -3.6.
Screening c1coc(CNc2nc3ccccc3n2CCN2CCOCC2)c1 returned TEAD-YAP inh -19.4, GPR151 activ 9.8*, MITF primary -10.9, FBW7 activator 0.2, GPR151 conf act 0.1 and GPR119 ag 18.8.
CCOc1cc(C(=O)Nc2sccc2C(=O)N2CCOCC2)cc(OCC)c1OCC was read as TEAD-YAP inh 19.9, GPR151 activ 0.6, MITF primary 3.2 and FBW7 activator 1.0.
`Cc1nn(C)c(C)c1-c1cc(C(=O)NC2CC2)ccn1` gave TEAD-YAP inh -2.9, GPR151 activ -0.4, MITF primary 18.3 and FBW7 activator 0.2.
Screening CC(=O)Nc1ccccc1NC(=O)C(C)Oc1cccc(C)c1 (stereo not given) returned TEAD-YAP inh -1.5, GPR151 activ 26.6*, MITF primary 5.2, FBW7 activator -0.1, GPR151 conf act -0.6 and GPR119 ag -12.6.
`C#CCn1c(=NC(=O)C2CC2)sc2cc(OCC)ccc21` gave TEAD-YAP inh -1.3, GPR151 activ -1.1, MITF primary 11.9 and FBW7 activator 0.2.
Cc1cccc(-n2c(O)c(/C=N/n3cnnc3)c(=O)[nH]c2=O)c1 was read as TEAD-YAP inh -1.3, GPR151 activ 5.3*, MITF primary -2.3, FBW7 activator -0.1, GPR151 conf act -0.4 and GPR119 ag -2.6.
CCOC(=O)c1c(-c2ccccc2)csc1NC(=O)c1cc(F)c(F)cc1Cl was read as TEAD-YAP inh 2.3, GPR151 activ 0.6, MITF primary 3.4 and FBW7 activator 0.0.
Cc1sc2nc(Cc3ccccc3)n(C3CCN(CC(N)=O)CC3)c(=O)c2c1C was read as TEAD-YAP inh -0.1, GPR151 activ 6.1*, MITF primary 4.5, FBW7 activator 0.0, GPR151 conf act 1.3 and GPR119 ag -8.0.
Screening Cc1cc(Cl)ccc1OC(C)C(=O)n1cnc2ccccc21 (stereo not given) returned TEAD-YAP inh 0.1, GPR151 activ -0.7, MITF primary -3.2 and FBW7 activator -0.1.
`COc1ccc2c(c1)CC(c1nc3ccc(-c4ccnc(N)c4)cc3[nH]1)CO2` (stereo not given) gave TEAD-YAP inh 21.4, GPR151 activ 0.0, MITF primary 22.2 and FBW7 activator 0.0.
Screening CCS(=O)(=O)N1CCN(Cc2ccc(OC)cc2)CC1 returned TEAD-YAP inh 5.6, GPR151 activ 0.2, MITF primary 37.6 and FBW7 activator -0.1.
COCCOC(=O)C1=C(C)Nc2ccc(C)cc2S1 was read as TEAD-YAP inh 3.9, GPR151 activ -0.5, MITF primary 17.3 and FBW7 activator 0.0.
Screening O=C(NCc1ccccc1)c1cc(-c2ccc3c(c2)OCCO3)on1 returned TEAD-YAP inh -12.5, GPR151 activ 0.5, MITF primary 12.5 and FBW7 activator -0.1.
Screening CCOC(=O)C1CN(S(=O)(=O)c2ccc(OC)cc2)c2ccccc2O1 (stereo not given) returned TEAD-YAP inh 2.3, GPR151 activ 6.5*, MITF primary -9.3, FBW7 activator -0.1, GPR151 conf act -1.1 and GPR119 ag -9.8.
Screening COc1ccccc1/C=C/c1nn2c(COc3ccccc3)nnc2s1 returned TEAD-YAP inh -5.0, GPR151 activ 1.2, MITF primary -10.1 and FBW7 activator 1.2.
O=C(COC(=O)C1CCC(=O)N1)Nc1nc2ccccc2s1 (stereo not given) was read as TEAD-YAP inh -4.2, GPR151 activ 6.0*, MITF primary 6.7, FBW7 activator 0.0, GPR151 conf act 0.2 and GPR119 ag -1.4.
Screening COc1ccccc1NC(=S)NNc1ccc([N+](=O)[O-])cc1 returned TEAD-YAP inh -4.1, GPR151 activ -1.8, MITF primary 22.4 and FBW7 activator 0.3.
Screening Cc1ccc(S(=O)(=O)NCc2ccccc2)cc1C returned TEAD-YAP inh -2.2, GPR151 activ 2.2, MITF primary 7.7 and FBW7 activator 0.2.
For O=C(Cc1ccccc1)NS(=O)(=O)c1ccc(N=NN2CCCCC2)cc1 the results were TEAD-YAP inh 1.5, GPR151 activ 7.3*, MITF primary -0.8, FBW7 activator -0.1, GPR151 conf act 1.1 and GPR119 ag 7.7.
Cn1cccc1CN1CCN(C(=O)c2ccc(-c3ccccc3)cc2)CC1 was read as TEAD-YAP inh -5.8, GPR151 activ 1.3, MITF primary 33.4 and FBW7 activator 0.0.
For CCOC(=O)c1oc2ccccc2c1NC(=O)c1ccc(Cl)s1 the results were TEAD-YAP inh -26.2, GPR151 activ 6.5*, MITF primary 15.4, FBW7 activator 0.3, GPR151 conf act -0.5 and GPR119 ag -2.1.
`CC1=C(C(=O)Nc2cccc(F)c2)C(c2ccccn2)C2=C(CC(c3ccccc3)CC2=O)N1` (stereo not given) gave TEAD-YAP inh -7.3, GPR151 activ 0.7, MITF primary -7.0 and FBW7 activator 0.1.
Screening O=C(Cc1ccccc1)Nc1ccc(NC(=O)c2cccs2)nc1 returned TEAD-YAP inh -53.0, GPR151 activ 1.4, MITF primary 1.8 and FBW7 activator 0.0.
For CCN(CC)CCN1C(=O)C(O)=C(C(=O)c2cc3ccccc3o2)C1c1ccc(C)o1 (stereo not given) the results were TEAD-YAP inh -7.2, GPR151 activ 6.1*, MITF primary -20.5, FBW7 activator 0.2, GPR151 conf act 0.3 and GPR119 ag -6.2.
Screening CC(=O)c1c(C)oc2c(Br)cc(NS(=O)(=O)c3ccc(C)cc3)cc12 returned TEAD-YAP inh -2.5, GPR151 activ -0.6, MITF primary -2.8 and FBW7 activator 0.0.
